Source: PubChem BioAssay
The list is not random: actives were taken first. Their share in the collection is about 2.4%.
FEN1 inhibitor: qHTS Assay for the Inhibitors of Human Flap endonuclease 1 (FEN1); P39748; Recombinant FEN1 flap cleavage, fluorescence, 15 min; Potency, µM (series often up to 114 µM), for inactives: at the highest dose activity change, negative = inhibition, usual class: inhibitors; hit rate 0.35% among 390,000; AID 588795, 2011; also: % is scaled to controls: 0 for no effect and ±100 for the full control effect; nearly all actives have a fitted effect of over 65% in size
Target sequence (P39748 whole entry, looked up): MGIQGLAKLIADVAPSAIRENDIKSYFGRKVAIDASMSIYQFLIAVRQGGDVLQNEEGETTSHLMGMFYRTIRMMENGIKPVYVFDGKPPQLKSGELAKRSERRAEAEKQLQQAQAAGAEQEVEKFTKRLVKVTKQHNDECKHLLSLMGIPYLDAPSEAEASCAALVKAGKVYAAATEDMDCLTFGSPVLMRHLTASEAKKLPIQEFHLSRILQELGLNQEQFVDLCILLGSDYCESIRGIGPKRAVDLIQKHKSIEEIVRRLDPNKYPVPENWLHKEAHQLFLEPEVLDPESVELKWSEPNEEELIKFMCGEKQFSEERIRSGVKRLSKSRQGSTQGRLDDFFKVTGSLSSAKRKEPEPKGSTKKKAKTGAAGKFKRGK
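With each library titrated from low to high concentration, compounds met 10 nM FEN1 for 15 min at room temperature before 50 nM substrate was added; readings at 0 and 15 min fed four-parameter Hill curve fits.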
TDP1 block: qHTS Assay for Inhibitors of Tyrosyl-DNA Phosphodiesterase (TDP1); Tyrosyl-DNA phosphodiesterase 1 (Homo sapiens), Q9NUW8; recombinant TDP1, AlphaScreen DNA substrate cleavage; Potency, µM (titrated, usually from 130 µM), for the others: at the top dose activity change, negative = inhibition, usual class: inhibitors; hit rate 0.28% among 350,000; AID 485290, 2010; also: % is scaled to controls: 0 for no effect and ±100 for the full control effect; nearly all actives have a fitted effect of over 40% in size
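E. coli-derived human Tdp1, 1 nM final. Cpd preinc 15 min RT; substrate 15 nM final, 5 min RT; AS bead mix 10 ug/ml final, 10 min RT. Signal loss = tyrosine-FITC cleavage. No-enzyme wells = max signal.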
POLB inh: qHTS Assay for Inhibitors of DNA Polymerase Beta; Pol beta primer extension/strand displacement, fluorescence kinetic; Potency, µM (top dose mostly 114 µM), inactives show top-dose activity change, negative = inhibition, actives largely listed as inhibitors; hit rate 1.3% among 340,000; P06746; also: % is scaled to controls: 0 for no effect and ±100 for the full control effect
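Preincubation: enzyme (10 nM) with compound, 15 min, RT. Reaction: substrate added to 50 nM final. Reads: 0 and 10 min. Analysis: normalized, Hill fit.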
Pol iota inh: qHTS for Inhibitors of Polymerase Iota. Potency, µM (series often up to 115 µM), without a hit: top-dose activity, negative = inhibition, usual class: inhibitors. DNA polymerase iota (Homo sapiens), Q9UNA4. Pol iota fluorescent replication assay, 10 min. hit rate 1% among 390,000
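Fluorescent replication assay read twice, at 0 min and 10 min after adding 50 nM (final) substrate. Enzyme (10 nM) and compounds were first incubated 15 min at room temperature; enzyme-free buffer wells were negative controls.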
Pol kappa inh: qHTS for Inhibitors of Polymerase Kappa. DNA polymerase kappa (Homo sapiens), Q9UBT6. purified Pol kappa, fluorescent DNA synthesis assay, 10 min. Potency, µM (highest dose often 107 µM), inactives show at the top dose activity, negative = inhibition, hits mostly inhibitors. hit rate 0.53% among 400,000; also: % is scaled to controls: 0 for no effect and ±100 for the full control effect
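Inhibition of 10 nM Pol kappa is measured by a fluorescent read-out at 0 and 10 min following addition of 50 nM substrate (final), with a 15-min room-temperature compound preincubation.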
Pol eta inh: qHTS for Inhibitors of Polymerase Eta; Potency, µM (titrated, usually from 114 µM), inactives show at the top dose activity change, negative = inhibition, actives largely listed as inhibitors; DNA polymerase eta (Homo sapiens), Q9Y253; hit rate 1.2% among 390,000; AID 588591, 2011; recombinant Pol eta, fluorescent DNA replication assay; also: % is scaled to controls: 0 for no effect and ±100 for the full control effect
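Pol eta at 10 nM preincubated with compounds 15 min at room temperature; reaction started with fluorescent substrate (50 nM final) and read kinetically at 0 and 10 min.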
* marks the source's active call; other numbers are inactive results; ? = inconclusive; nt = no result given; ! = repeats disagree; [ ] = dose if it differs, or a comment. Calls follow the shape of the dose curve; as a rule, active = well fitted curve in the direction sought with a large enough effect; inconclusive = small, poorly fitted or top-dose-only effect, or another doubt; inactive = no such curve, though single readings can be large; an effect the other way counts as inactive or inconclusive. Potency is read from the fitted curve at half-maximal effect.

SMILES | FEN1 inhibitor | TDP1 block | POLB inh | Pol iota inh | Pol kappa inh | Pol eta inh
Cc1ccc(NC(=O)COC(=O)CCC2CCCC2)c(Br)c1 | -15% | 56µM* | nt | ? | -10% | -18%
O=C(Cn1ccc2cc(S(=O)(=O)N3CCCCCC3)ccc21)NCc1ccccc1Cl | -17% | 11% | 7% | -13% | -2% | -3%
O=C(N/N=C/c1ccc(OC(F)F)cc1)c1cc[n+]([O-])cc1 | 0% | 5% | 12% | -9% | -7% | 7%
CCCNc1c(F)c(F)c2c(C)c3ccccc3nc2c1F | -15% | 4% | -12% | 7.9µM* | 79µM* | -8%
CCN(CC)c1ccc(N=C2C=CC(=O)C=C2NC(C)=O)cc1 | ? | nt | nt | 45µM* | ? | -5%
Cc1cc(N(C)C)ccc1/C=C/c1ccnc2ccccc12 | -10% | nt | nt | 9% | -2% | nt
CCOC(=O)C(C(=O)OCC)c1cc(Br)c2noc3c2c1C(=O)c1ccccc1-3 | ? | 2% | 79µM* | ? | ? | 8.9µM*
CC(C)(C)OC(=O)NCc1nnc(C(C(=O)OCc2ccccc2)c2ccccc2)s1 (configuration not stated) | nt | 0% | nt | nt | nt | nt
O=C(c1cnn2c1NC(=C1CC1)C=C2C(F)F)N1CCc2ccccc21 | 8% | nt | nt | 23% | 8% | nt
COc1ccc(C(=O)N2CCC3(CC2)CN(Cc2ccc(C#N)cc2)C3)cc1 | nt | nt | nt | nt | -1%[60.1 µM] | nt
O=C(NCC(c1ccco1)N1CCCC1)c1ccc(S(=O)(=O)Nc2ccccc2Cl)cc1 (configuration not stated) | 10% | 0% | nt | ? | 79µM* | ?
CCOc1cc(/C=N/Nc2ncnc(Cl)c2N)ccc1O | ? | 8% | ? | 9% | -25% | -30%
Cc1ccc(N(C)S(=O)(=O)c2ccc3c(c2)CCC(=O)N3)cc1C | nt | -3% | nt | nt | nt | nt
CCCCCCCCCCCCCCCC[N+](C)(C)CC | 21% | 2% | nt | 19% | -7% | 89µM*
c1ccc2c(c1)OCC(c1nn3c(Cn4nnc5ccccc54)nnc3s1)O2 (configuration not stated) | -3% | nt | ? | 50µM* | ? | ?
C/C=C/C=C\C(=O)Nc1cccc(C2=NOC3(C2)C[C@H](C(N)=O)N(C(=O)CC#N)C3)c1 (some centres not stated) | ? | nt | 50µM* | 14µM* | 79µM* | 45µM*
CCOC(=O)Cc1cc(=O)c2c(=O)n(-c3ccccc3)[nH]c2[nH]1 | -3% | 2% | 2% | 22µM* | 22µM* | -11%
CCOC(=O)c1cc2c(=O)n3ccccc3nc2n(Cc2ccco2)c1=NC(=O)c1ccccc1OC | -12% | 79µM*! | ? | ? | ? | -11%
COc1ccc(OC)c(/C=C2\SC(=S)N(NS(=O)(=O)c3ccccc3)C2=O)c1 | -2% | nt | ? | ? | -4%[60.1 µM] | -8%
CCN(CC)CCn1c2ccccc2c2cnc(N=CN(C)C)c(C#N)c21 | 35µM* | -8% | 20µM* | ? | -33% | ?
O=C(COc1ccc2c3c(c(=O)oc2c1)CCC3)N1CCCC1 | -4% | -6%[0.0935 µM] | 0% | -13% | -3% | -17%
COc1ccc(-c2cc(=O)c3c(OC(C)=O)cc(OC(C)=O)cc3o2)cc1 | nt | 8% | nt | nt | -9%[60.1 µM] | nt
CNCC(=O)c1c[nH]c2ccccc12 | 13% | nt | nt | 17% | -2% | nt
O=C(N/N=C\C=C\c1ccco1)c1cc(-c2ccc3ccccc3c2)n[nH]1 | ? | -6% | 16µM* | 32µM* | 79µM* | 50µM*
COc1ccccc1NC(=O)c1c(NCc2ccc(C)o2)sc2c1CCCCC2 | -28% | 10% | ? | ? | -14%[60.1 µM] | ?
SMILES | FEN1 inhibitor | TDP1 block | POLB inh | Pol iota inh | Pol kappa inh | Pol eta inh
Cc1ccccc1N1CC(C(=O)Nc2ccc(S(=O)(=O)NCC3CCCO3)cc2)CC1=O (configuration not stated) | 4% | 6% | 9% | 34% | -21% | -6%
Cn1c(=O)c2[nH]c(NCCCN3CCOCC3)nc2n(C)c1=O | 2% | -1% | 89µM* | 5% | -4% | 2%
Cc1c(NS(=O)(=O)c2cccc(C(=O)O)c2)c(=O)n(-c2ccccc2)n1C | -5% | 1% | 73% | 50µM*! | -1% | -9%
Cc1ccc(NS(=O)(=O)c2ccc3c(c2)CCN(C(=O)C(F)(F)F)C3)cc1C | nt | 0% | nt | nt | nt | nt
O=C(O)c1ccc(NC2=C(n3nnc4ccccc43)C(=O)c3ccccc3C2=O)cc1 | 12% | 7% | 1% | 40µM* | -23% | 4%
O=C(O)c1ccc2c(c1)C1C=CCC1C(c1ccncc1)N2 (configuration not stated) | 13% | nt | ? | 50% | -31% | ?
O=C(O)CN1C(=O)/C(=C\c2ccc(OC(=O)c3ccco3)cc2)SC1=S | -5% | -14% | -16% | ? | -4% | -17%
COc1ccccc1CNc1ncncc1-c1ccccc1C | nt | 32µM* | nt | nt | -7%[60.1 µM] | nt
Cc1ccc(OCCCCn2nnc3sc4c(c3c2=O)CCC(C)C4)cc1 (configuration not stated) | 1% | -7% | 25µM* | -25% | -24% | nt
O=C(O)CCN1C(=O)/C(=C\c2ccc(-c3nc4ccccc4s3)o2)SC1=S | -2% | -3% | ? | -19% | -24% | 2.5µM*
COc1ccc(Cn2c(=O)[nH]c3cc(C(=O)NCCC(C)C)ccc3c2=O)cc1 | 6% | -6% | 15% | 26% | -2% | -17%
Cc1ccc(CN2CC(C(=O)Nc3cc(S(C)(=O)=O)ccc3Cl)CC2=O)cc1 (configuration not stated) | -7% | -3% | 14µM* | -10% | -17% | ?
O=C(Nc1ccccc1)c1ccc(N2CCN(c3ccccn3)CC2)c(S(=O)(=O)N2CCOCC2)c1 | -15% | 4% | -20% | 89µM* | -12% | -18%
COc1ccc(NC(=O)N2CCCC3(CCN(C(=O)c4c(C)noc4C)CC3)C2)cc1 | nt | nt | nt | nt | -13%[60.1 µM] | nt
COc1ccc2c(c1)C(c1ccccc1OC)CC(=O)O2 (configuration not stated) | nt | 13µM* | nt | nt | 40µM* | nt
Cc1nn(CC(=O)NCc2cccc(Br)c2)c(=O)c2c1sc1ccccc12 | 3% | 11% | 6.3µM* | 7% | -4% | -10%
COc1ccc(C2=C(C)C(N3CCN(c4ccc(OC)cc4)CC3)=NS2(=O)=O)cc1 | 6% | 0% | 12% | 20% | 6% | 4%
COC(=O)/C(=C/Nc1ccc(O)cc1)[N+](=O)[O-] | -23% | 5% | 16% | 7.1µM* | -7% | -10%
